This passage reports outcome and AC50 results from PubChem BioAssay (EPA / NIEHS).

Assay [1] can be described thus: ATG_CRE_CIS: Attagene CIS-FACTORIAL HepG2 Assay for human cAMP Responsive Element (CRE) binding protein 3 (AID 2282926). The following applies: HepG2 CRE cis-reporter, Attagene multiplexed mRNA; actives raise or lower the signal. The procedure, abridged: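 Assay format: transient reporter transfection of HepG2, 24 h treatment, total RNA isolation with DNase I step. Reporter abundance read by fluorescence after PCR and capillary separation; DMSO-normalised gain or loss fitting.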

Assay [2] concerns the target CCAAT/enhancer-binding protein beta (Homo sapiens) (UniProt P17676). As to the kind of experiment: ATG_C_EBP_CIS: Attagene CIS-FACTORIAL HepG2 Assay for human CCAAT/Enhancer Binding Protein (C/EBP) beta (AID 2282927). As to conditions: HepG2 Attagene cis-factorial transcription factor reporter; actives raise or lower the signal. The gist of the method:
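Endogenous C/EBPb-driven reporter transcripts measured in transfected human HepG2 cells at 24 h via RT-PCR and capillary electrophoresis of labelled fragments. Activity fitted in both directions relative to DMSO baseline.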

The nature of assay [3]: ATG_CMV_CIS: Attagene CIS-FACTORIAL HepG2 Assay for human CMV (Internal Marker) (AID 2282928).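 Also: endpoint acts as a background internal control marker rather than a target.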 The following applies: HepG2 CMV promoter reporter, transcription factor profiling; actives raise or lower the signal. The gist of the method: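 24 h chemical treatment, HepG2 with transient multi-reporter transfection; RNA → oligo(dT) RT → PCR → 6-FAM extension → HpaI digest → CE fluorescence. Bidirectional fit, DMSO negative control.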

Assay [4] concerns the target Aryl hydrocarbon receptor (Homo sapiens) (UniProt P35869). Nature of the assay: ATG_Ahr_CIS: Attagene CIS-FACTORIAL HepG2 Assay for human Aryl Hydrocarbon Receptor (Ahr) (AID 2282930). As to conditions: HepG2 AhR cis-factorial reporter transcription; actives raise or lower the signal. The gist of the method:
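Reporter mRNA levels, quantified by RT-PCR and fluorescent capillary electrophoresis, reflect endogenous AhR transcriptional activity in HepG2 cells carrying transfected cis-promoter reporter constructs. Readout at 24 h post-dose; gain or loss fitted against DMSO baseline.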

Assay [5] in a line: ATG_AP_1_CIS: Attagene CIS-FACTORIAL HepG2 Assay for human Activator Protein 1 (AP-1) (AID 2282931). As to conditions: HepG2 Attagene cis-factorial AP-1 reporter mRNA; actives raise or lower the signal. The procedure, abridged:
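HepG2 cells transiently transfected with cis-element-driven multiplex reporter units; 24 h compound exposure. Reporter mRNA quantified by RT-PCR, FAM-labelled fragments resolved by capillary electrophoresis; bidirectional fit versus DMSO baseline.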

The nature of assay [6]: ATG_AP_2_CIS: Attagene CIS-FACTORIAL HepG2 Assay for human Activator Protein 2 (AP-2) (AID 2282932). As to conditions: HepG2 AP-2 cis-reporter, Attagene transcription factor profiling; actives raise or lower the signal. The gist of the method:
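Transiently transfected HepG2 cells are exposed to chemical for 24 h. Reporter transcripts are then measured as fluorescence following RT-PCR and capillary separation, and gain- or loss-of-signal is fitted relative to DMSO.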

Assay [7] is described as follows: ATG_BRE_CIS: Attagene CIS-FACTORIAL HepG2 Assay for human Bone Morphogenetic Protein (BMP) Response Element (BRE) (AID 2282933). As to conditions: HepG2 BMP response element reporter, Attagene transcription factor profiling; actives raise or lower the signal. The gist of the method:
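Read-out: reporter mRNA induction quantified by RT-PCR and capillary electrophoresis after 24 h chemical exposure of transfected HepG2 cells. Endogenous factor activity on the BMP response element; gain or loss fitted against DMSO baseline.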

Assay [8] has as its target Retinoic acid receptor alpha (Homo sapiens) (UniProt P10276). Nature of the assay: ATG_DR5_RAR_CIS: Attagene CIS-FACTORIAL HepG2 Assay for human Retinoic Acid Receptor Alpha (RARE), DR5 submotif (AID 2282934). The following applies: HepG2 Attagene cis-factorial RARE DR5 reporter, mRNA; actives raise or lower the signal. The procedure, abridged:
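Reporter transcripts from a DR5-regulated unit, measured via RT-PCR plus capillary electrophoresis, reflect endogenous RAR activity in transiently transfected human HepG2 liver cells. Exposure lasted 24 h; gain or loss of signal scored against DMSO.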

The target in assay [9] is Transcription factor E2F1 (Homo sapiens) (UniProt Q01094). Nature of the assay: ATG_E2F_CIS: Attagene CIS-FACTORIAL HepG2 Assay for human E2F Transcription Factor 1 (AID 2282935). The following applies: HepG2 Attagene cis-reporter, E2F reporter RNA transcripts; actives raise or lower the signal. The procedure, abridged: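 Fluorescent RT-PCR products, digested with HpaI for 2 h at 37 C, are separated by capillary electrophoresis. Source RNA comes from transfected HepG2 cultures treated for 24 h.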
Chain of Transcription factor E2F1 (Homo sapiens) (Q01094 whole entry, looked up): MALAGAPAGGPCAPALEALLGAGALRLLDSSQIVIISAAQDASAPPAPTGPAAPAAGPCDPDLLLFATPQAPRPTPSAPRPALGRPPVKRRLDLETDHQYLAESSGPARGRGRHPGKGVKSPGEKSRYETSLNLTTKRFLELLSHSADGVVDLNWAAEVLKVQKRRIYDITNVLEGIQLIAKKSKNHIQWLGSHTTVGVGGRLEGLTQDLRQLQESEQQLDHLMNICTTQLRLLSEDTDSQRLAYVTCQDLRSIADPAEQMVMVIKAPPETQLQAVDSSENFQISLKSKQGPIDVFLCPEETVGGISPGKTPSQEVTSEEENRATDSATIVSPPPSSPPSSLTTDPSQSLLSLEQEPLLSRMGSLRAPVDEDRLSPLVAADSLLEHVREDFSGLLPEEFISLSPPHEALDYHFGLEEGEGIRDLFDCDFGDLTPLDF

A short description of assay [10]: ATG_M_61_CIS: Attagene CIS-FACTORIAL HepG2 Assay for M61 Transcription Factor (Internal Marker) (AID 2282937). The following applies: HepG2 Attagene CIS-FACTORIAL M61 internal marker reporter; actives raise or lower the signal. The gist of the method:
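HepG2 cells transiently transfected with cis-element-driven multiple reporter transcription units, dosed for 24 h. Reporter mRNA measured by RT-PCR, 6-FAM primer-extension labelling, HpaI digestion and capillary electrophoresis; bidirectional fit versus DMSO baseline.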

Assay [11] in a line: ATG_EGR_CIS: Attagene CIS-FACTORIAL HepG2 Assay for human Early Growth Response 1 (EGR1) (AID 2282938). As to conditions: HepG2 Attagene CIS-FACTORIAL EGR reporter mRNA; actives raise or lower the signal. The gist of the method: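 HepG2 cells transiently transfected with cis-promoter-driven multiplexed reporter transcription units; reporter mRNA measured 24 h after compound dosing by RT-PCR, 6-FAM primer extension, HpaI digestion and capillary electrophoresis. Bidirectional fit versus DMSO baseline.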

Assay [12] in a line: ATG_M_19_CIS: Attagene CIS-FACTORIAL HepG2 Assay for M19 Transcription Factor (Internal Marker) (AID 2282939). As to conditions: HepG2 Attagene CIS-FACTORIAL M19 internal marker reporter; actives raise or lower the signal. The gist of the method:
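Readout: fluorescent reporter-transcript fragments by capillary electrophoresis after RT-PCR. Human HepG2 liver cells carried transfected MRTU constructs reporting endogenous transcription-factor activity; exposure 24 h. Gain or loss of signal fitted relative to DMSO.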

Assay [13] in a line: ATG_ERE_CIS: Attagene CIS-FACTORIAL HepG2 Assay for Estrogen Response Element (ERE) (AID 2282940). As to conditions: HepG2 ERE cis-reporter, Attagene RNA transcript; actives raise or lower the signal. The gist of the method: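 Readout: reporter mRNA induction by RT-PCR, FAM-labelled primer extension, HpaI digestion and capillary electrophoresis, 24 h after dosing transfected HepG2 cells. Endogenous transcription factors act on cis-element-regulated reporters. Gain or loss fitted against DMSO.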

Assay [14] is described as follows: ATG_Ets_CIS: Attagene CIS-FACTORIAL HepG2 Assay for human Erythroblast Transformation Specific (ETS) (AID 2282941). As to conditions: HepG2 ETS cis-reporter transcription, actives raise or lower the signal. The gist of the method:
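Cis-regulated reporter mRNA induction in HepG2 (transient transfection), 24 h exposure, RT-PCR plus capillary electrophoresis detection; DMSO serves as negative control and baseline.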

In assay [15] the target is Hepatocyte nuclear factor 3-beta (Homo sapiens) (UniProt Q9Y261). As to the kind of experiment: ATG_FoxA2_CIS: Attagene CIS-FACTORIAL HepG2 Assay for human Forkhead box A2 (FOXA2) (AID 2282942). As to conditions: HepG2 cis-reporter transcription factor activity, 24 h; actives raise or lower the signal. The procedure, abridged: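 HepG2 cells transiently transfected with multiple cis-regulated reporter transcription units, dosed for 24 h. Reporter mRNA measured by RT-PCR, 6-FAM labelling, HpaI digestion and capillary electrophoresis; bidirectional fitting against DMSO baseline.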
Chain of Hepatocyte nuclear factor 3-beta (Homo sapiens) (Q9Y261 whole entry, looked up): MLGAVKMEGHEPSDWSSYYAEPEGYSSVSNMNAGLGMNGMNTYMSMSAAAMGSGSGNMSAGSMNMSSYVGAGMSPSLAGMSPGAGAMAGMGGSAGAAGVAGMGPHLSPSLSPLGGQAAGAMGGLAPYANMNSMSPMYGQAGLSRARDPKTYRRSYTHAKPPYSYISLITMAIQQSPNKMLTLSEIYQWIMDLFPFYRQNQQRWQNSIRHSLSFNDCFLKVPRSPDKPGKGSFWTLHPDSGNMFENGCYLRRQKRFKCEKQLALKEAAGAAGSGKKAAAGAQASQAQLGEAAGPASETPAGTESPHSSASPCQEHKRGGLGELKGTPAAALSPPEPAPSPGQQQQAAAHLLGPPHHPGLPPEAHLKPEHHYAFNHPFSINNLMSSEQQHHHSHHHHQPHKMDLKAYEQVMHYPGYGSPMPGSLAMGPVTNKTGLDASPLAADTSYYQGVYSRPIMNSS

A short description of assay [16]: ATG_FoxO_CIS: Attagene CIS-FACTORIAL HepG2 Assay for human Forkhead box O (FoxO) (AID 2282943). The following applies: HepG2 Attagene cis-reporter, FoxO element, mRNA; actives raise or lower the signal. The gist of the method: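 Endogenous transcription factor activity read from multiplexed cis-promoter reporter transcripts in transiently transfected HepG2, 24 h after dosing. Reporter RNA measured via RT-PCR plus capillary electrophoresis of FAM-labeled products; gain or loss relative to DMSO.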

Assay [17] in a line: ATG_GATA_CIS: Attagene CIS-FACTORIAL HepG2 Assay for human GATA Binding Protein (AID 2282944). The following applies: HepG2 GATA cis-element reporter, Attagene multiplex mRNA; actives raise or lower the signal. The gist of the method:
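Read-out: fluorescent reporter mRNA fragments resolved by capillary electrophoresis after RT-PCR. Human liver HepG2 cells carried transiently transfected cis-regulated reporter constructs; chemicals incubated 24 h; gain or loss of signal fitted relative to DMSO.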

Assay [18] in a line: ATG_GLI_CIS: Attagene CIS-FACTORIAL HepG2 Assay for human Zinc Finger Protein GLI1 (AID 2282945). The following applies: HepG2, Attagene cis-factorial reporter mRNA, GLI element; actives raise or lower the signal. The procedure, abridged:
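Bidirectional curve fits relative to DMSO, using reporter mRNA levels from RT-PCR plus capillary electrophoresis. Cells were HepG2 transiently carrying cis-regulated reporter constructs, harvested 24 h after dosing.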

Assay [19] can be described thus: ATG_E_Box_CIS: Attagene CIS-FACTORIAL HepG2 Assay for human Enhancer Box (E-box) (AID 2282936). The following applies: HepG2 E-box cis-reporter transcription, actives raise or lower the signal. The procedure, abridged:
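Fluorescent reporter fragments separated by capillary electrophoresis gave the signal; mRNA came from HepG2 cells transfected with cis-element reporters and treated 24 h. Curves fitted bidirectionally relative to DMSO controls.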

Active and inactive are the calls of the source. The calls were made as follows: active = hit-call score of the fitted dose curve at least 0.9, where 1 is the maximum; inactive = score below 0.9.

Chain of Aryl hydrocarbon receptor (Homo sapiens) (P35869 whole entry, looked up): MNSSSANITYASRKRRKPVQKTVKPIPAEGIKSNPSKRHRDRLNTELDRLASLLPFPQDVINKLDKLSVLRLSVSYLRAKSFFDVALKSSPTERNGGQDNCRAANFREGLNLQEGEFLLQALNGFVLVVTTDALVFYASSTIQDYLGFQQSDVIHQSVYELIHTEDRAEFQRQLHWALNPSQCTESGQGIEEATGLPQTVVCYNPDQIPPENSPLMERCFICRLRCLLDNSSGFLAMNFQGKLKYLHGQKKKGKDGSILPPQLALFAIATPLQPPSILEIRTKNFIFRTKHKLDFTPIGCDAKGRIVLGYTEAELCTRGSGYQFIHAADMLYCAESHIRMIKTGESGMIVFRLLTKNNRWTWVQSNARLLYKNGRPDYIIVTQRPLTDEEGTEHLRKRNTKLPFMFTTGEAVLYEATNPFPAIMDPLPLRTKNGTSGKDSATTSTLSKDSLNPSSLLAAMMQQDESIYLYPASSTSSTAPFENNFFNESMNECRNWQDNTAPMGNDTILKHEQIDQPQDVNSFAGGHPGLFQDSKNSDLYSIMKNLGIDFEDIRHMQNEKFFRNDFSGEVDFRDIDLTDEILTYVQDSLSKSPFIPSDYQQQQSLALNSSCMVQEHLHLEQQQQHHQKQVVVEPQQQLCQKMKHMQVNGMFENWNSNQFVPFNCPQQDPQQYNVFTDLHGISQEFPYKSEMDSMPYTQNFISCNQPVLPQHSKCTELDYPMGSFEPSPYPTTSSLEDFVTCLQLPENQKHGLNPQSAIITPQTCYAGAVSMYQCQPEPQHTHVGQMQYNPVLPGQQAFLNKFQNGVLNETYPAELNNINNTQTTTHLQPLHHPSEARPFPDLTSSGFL
Chain of CCAAT/enhancer-binding protein beta (Homo sapiens) (P17676 whole entry, looked up, the tested form may be a part): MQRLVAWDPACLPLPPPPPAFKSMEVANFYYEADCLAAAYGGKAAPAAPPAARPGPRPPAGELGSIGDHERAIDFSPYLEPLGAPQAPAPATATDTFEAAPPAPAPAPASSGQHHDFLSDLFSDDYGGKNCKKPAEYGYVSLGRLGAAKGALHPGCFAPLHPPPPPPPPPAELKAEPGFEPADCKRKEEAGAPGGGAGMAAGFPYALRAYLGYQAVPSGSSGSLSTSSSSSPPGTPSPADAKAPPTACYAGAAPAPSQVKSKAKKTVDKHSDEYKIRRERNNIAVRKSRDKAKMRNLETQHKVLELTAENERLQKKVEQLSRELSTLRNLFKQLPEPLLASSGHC
Chain of Retinoic acid receptor alpha (Homo sapiens) (P10276 whole entry, looked up): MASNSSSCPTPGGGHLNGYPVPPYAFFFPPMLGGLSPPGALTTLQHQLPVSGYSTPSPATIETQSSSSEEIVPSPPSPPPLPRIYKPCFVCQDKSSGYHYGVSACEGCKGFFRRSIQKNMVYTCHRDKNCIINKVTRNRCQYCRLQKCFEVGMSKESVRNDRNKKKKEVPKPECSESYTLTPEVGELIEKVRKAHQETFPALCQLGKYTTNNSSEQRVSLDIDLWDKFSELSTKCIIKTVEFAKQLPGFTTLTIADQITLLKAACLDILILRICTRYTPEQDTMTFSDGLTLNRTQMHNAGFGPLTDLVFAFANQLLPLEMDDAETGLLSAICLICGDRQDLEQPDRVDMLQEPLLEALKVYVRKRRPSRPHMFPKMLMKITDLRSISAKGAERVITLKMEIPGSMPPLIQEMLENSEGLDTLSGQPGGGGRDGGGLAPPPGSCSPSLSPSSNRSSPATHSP

Turning to `CCCCCC(C)O` (stereo unspecified), the call in assay [1], in assay [2], in assay [3], in [4], in assay [5] and in assay [6] was inactive. Further, the result in assay [7], in [8], in [9], in assay [10], in assay [11] and in assay [12] was inactive. Moreover, the call in assay [13], in assay [14], in assay [15], in assay [16], in [17] and in assay [18] was inactive.
Regarding `C1=CCCC1`, the outcome in assay [1], in assay [2], in [3], in assay [4], in assay [5] and in assay [6] was inactive. For the same molecule, the molecule was called inactive in assay [7], in [8], in [9], in [19], in [10] and in assay [11]. For the same molecule, the call in assay [12], in [13], in [15], in assay [16], in assay [17] and in assay [18] was inactive.
One may read the AC50 as the concentration giving half of the maximal activity seen. Turning to `C/C=C\C/C=C/CCCCCCCCOC(C)=O`, the call in assay [1], in [2], in assay [3], in assay [4], in assay [8] and in assay [9] was inactive. Besides, the outcome in assay [19], in [10], in assay [12], in [13], in [14] and in assay [15] was inactive. The call in [16], in assay [17] and in [18] was inactive. For the same molecule, the AC50 in assay [5] was 134 µM (active); in [7], 67.9 µM (active); in assay [11] it was 100 µM (active).
Take `CC(=O)c1ccc2c(c1)CCCC2`: the molecule was classed as inactive in assay [1], in assay [2], in assay [3], in assay [4], in [5] and in assay [6]. For the same molecule, the call in assay [7], in assay [8], in assay [9], in assay [10], in [11] and in [12] was inactive. For the same molecule, the result in assay [13], in assay [15], in assay [16], in assay [17] and in assay [18] was inactive.
